Data taken from PubChem BioAssay AID1159580 (chemical genetic matrix, 2015).
Among all 5,500 compounds or so, about 2,000 (36%) were called active. Another 18% or so got no clear call; they are omitted. Some of the results follow. A number with no mark means an inactive call. No stated cut-off is given here; in the data, active means normalized growth mostly below about 0.91 (no sharp cut-off); inconclusive means no clear call, values can overlap the other calls; inactive means mostly above about 0.92.

Assay: chemical genetic growth profiling, strain panel (AID 1159580);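 further: tested at 20 µM; growth read once vehicle control cultures reached saturation at 30 °C; 1 = growth at the plate median or of vehicle wells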
Conditions: S. cerevisiae deletion strains, growth OD
[1] = locus YDL101C, strain DUN1, stronger effect = lower value
[2] = locus YHR030C, strain SLT2, stronger effect = lower value
[3] = locus YAR019C, strain CDC15, stronger effect = lower value
[4] = locus YBL105C, strain PKC1, stronger effect = lower value
[5] = locus YBR135W, strain CKS1, stronger effect = lower value
[6] = locus YBR136W, strain MEC1, stronger effect = lower value
[7] = locus YBR160W, strain CDC28, stronger effect = lower value
[8] = locus YDL017W, strain CDC7, stronger effect = lower value
[9] = locus YDL028C, strain MPS1, stronger effect = lower value
[10] = locus YDL108W, strain KIN28, stronger effect = lower value
[11] = locus YDL132W, strain cdc53, stronger effect = lower value
[12] = locus YDL214C, strain PRR2, stronger effect = lower value
[13] = locus YDR052C, strain DBF4, stronger effect = lower value
[14] = locus YDR054C, strain cdc34, stronger effect = lower value
[15] = locus YDR226W, strain ADK1, stronger effect = lower value
[16] = locus YDR477W, strain SNF1, stronger effect = lower value
[17] = locus YER123W, strain YCK3, stronger effect = lower value
[18] = locus YER133W, strain GLC7, stronger effect = lower value
[19] = locus YFL009W, strain cdc4, stronger effect = lower value
[20] = locus YFL029C, strain CAK1, stronger effect = lower value
[21] = locus YFR003C, strain YPI1, stronger effect = lower value
[22] = locus YFR019W, strain FAB1, stronger effect = lower value
[23] = locus YFR028C, strain CDC14, stronger effect = lower value
[24] = locus YGR040W, strain KSS1, stronger effect = lower value
[25] = locus YGR052W, strain FMP48, stronger effect = lower value
[26] = locus YGR092W, strain DBF2, stronger effect = lower value
[27] = locus YHR079C, strain IRE1, stronger effect = lower value
[28] = locus YHR082C, strain KSP1, stronger effect = lower value
[29] = locus YHR205W, strain SCH9, stronger effect = lower value
[30] = locus YIL147C, strain SLN1, stronger effect = lower value
[31] = locus YJL095W, strain BCK1, stronger effect = lower value
[32] = locus YJL128C, strain PBS2, stronger effect = lower value
[33] = locus YJL157C, strain FAR1, stronger effect = lower value
[34] = locus YJR016C, strain ILV3, stronger effect = lower value
[35] = locus YJR066W, strain TOR1 (second series), stronger effect = lower value
[36] = locus YJR066W, strain TOR1, stronger effect = lower value
[37] = locus YKL048C, strain ELM1, stronger effect = lower value
[38] = locus YKL067W, strain YNK1, stronger effect = lower value
[39] = locus YKL101W, strain HSL1, stronger effect = lower value
[40] = locus YKL193C, strain SDS22, stronger effect = lower value
[41] = locus YKL203C, strain TOR2, stronger effect = lower value
[42] = locus YLR113W, strain HOG1, stronger effect = lower value
[43] = locus YLR133W, strain CKI1, stronger effect = lower value
[44] = locus YLR403W, strain SFP1, stronger effect = lower value
[45] = locus YML070W, strain DAK1, stronger effect = lower value
[46] = locus YMR001C, strain CDC5, stronger effect = lower value
[47] = locus YMR205C, strain PFK2 (second series), stronger effect = lower value
[48] = locus YMR277W, strain FCP1, stronger effect = lower value
[49] = locus YNL006W, strain LST8, stronger effect = lower value
[50] = locus YNL020C, strain ARK1, stronger effect = lower value
[51] = locus YNL161W, strain CBK1, stronger effect = lower value
[52] = locus YNL183C, strain NPR1, stronger effect = lower value
[53] = locus YNL207W, strain RIO2, stronger effect = lower value
[54] = locus YNL222W, strain SSU72, stronger effect = lower value
[55] = locus YNL307C, strain MCK1 (second series), stronger effect = lower value
[56] = locus YOL078W, strain AVO1, stronger effect = lower value
[57] = locus YOL136C, strain PFK27, stronger effect = lower value
[58] = locus YOR061W, strain CKA2, stronger effect = lower value
[59] = locus YOR119C, strain RIO1, stronger effect = lower value
[60] = locus YOR231W, strain MKK1, stronger effect = lower value
[61] = locus YOR329C, strain SCD5, stronger effect = lower value
[62] = locus YPL031C, strain PHO85, stronger effect = lower value
[63] = locus YPL153C, strain RAD53, stronger effect = lower value
[64] = locus YPL204W, strain HRR25, stronger effect = lower value
[65] = locus YPL209C, strain IPL1, stronger effect = lower value
[66] = locus YPL256C, strain CLN2, stronger effect = lower value
[67] = locus YPR025C, strain CCL1, stronger effect = lower value
[68] = locus YPR106W, strain ISR1, stronger effect = lower value
[69] = locus YPR111W, strain DBF20, stronger effect = lower value
[70] = strain NNK1, stronger effect = lower value
[71] = strain TSCII, stronger effect = lower value

COc1c(Br)cc(/C(N)=N\OC(=O)c2c(-c3c(Cl)cccc3Cl)noc2C)cc1Br
normalized growth (locus YAL013W, strain DEP1, stronger effect = lower value): 1.03
normalized growth (locus YBR229C, strain ROT2, stronger effect = lower value): 1.01
normalized growth [1]: 1
normalized growth (locus YDR150W, strain NUM1, stronger effect = lower value): 1.02
normalized growth (locus YEL061C, strain CIN8, stronger effect = lower value): 0.983
normalized growth (locus YGR078C, strain PAC10, stronger effect = lower value): 1.02
normalized growth [2]: 1.08
normalized growth (locus YHR087W, strain rtc3, stronger effect = lower value): 1.02
normalized growth (locus YJR043C, strain POL32, stronger effect = lower value): 1.01
normalized growth (locus YJR075W, strain HOC1, stronger effect = lower value): 1.01
normalized growth (locus YKL190W, strain CNB1, stronger effect = lower value): 1.01
normalized growth (locus YLR039C, strain RIC1, stronger effect = lower value): 1.09
normalized growth (locus YLR058C, strain SHM2 (second series), stronger effect = lower value): 1.01
normalized growth (locus YLR085C, strain ARP6, stronger effect = lower value): 1.13
normalized growth (locus YLR262C, strain YPT6, stronger effect = lower value): 1.04
normalized growth (locus YML094W, strain GIM5, stronger effect = lower value): 1.04
normalized growth (locus YMR219W, strain ESC1, stronger effect = lower value): 1.01
normalized growth (locus YMR263W, strain SAP30, stronger effect = lower value): 1
normalized growth (locus YMR307W, strain GAS1, stronger effect = lower value): 1.05
normalized growth (locus YNL153C, strain GIM3, stronger effect = lower value): 0.998
normalized growth (locus YNL298W, strain CLA4 (second series), stronger effect = lower value): 1.05
normalized growth (locus YNL322C, strain KRE1, stronger effect = lower value): 1.01
normalized growth (locus YNR030W, strain Alg12, stronger effect = lower value): 1.03
normalized growth (locus YPL055C, strain LGE1, stronger effect = lower value): 1.07
normalized growth (locus YPL241C, strain CIN2, stronger effect = lower value): 0.98
normalized growth (locus YPR135W, strain CTF4, stronger effect = lower value): 1.17

Cc1onc(-c2c(Cl)cccc2Cl)c1C(=O)O/N=C(/N)Cc1ccc(C(C)(C)C)cc1
normalized growth [3]: 0.991
normalized growth [4]: 0.986
normalized growth [5]: 0.988
normalized growth [6]: 0.995
normalized growth [7]: 0.983
normalized growth [8]: 0.988
normalized growth [9]: 0.993
normalized growth [1]: 0.986
normalized growth [10]: 0.989
normalized growth [11]: 0.983
normalized growth [12]: 0.982
normalized growth [13]: 0.987
normalized growth [14]: 0.989
normalized growth [15]: 0.993
normalized growth [16]: 1
normalized growth [17]: 0.998
normalized growth [18]: 0.999
normalized growth [19]: 0.987
normalized growth [20]: 0.986
normalized growth [21]: 0.996
normalized growth [22]: 0.995
normalized growth [23]: 0.989
normalized growth [24]: 0.999
normalized growth [25]: 1.15
normalized growth [26]: 0.983
normalized growth [2]: 1.22 [resistant] (active)
normalized growth [27]: 1.12
normalized growth [28]: 1.16
normalized growth [29]: 0.993
normalized growth [30]: 0.987
normalized growth [31]: 1.15
normalized growth [32]: 0.953
normalized growth [33]: 0.991
normalized growth [34]: 0.992
normalized growth [35]: 0.986
normalized growth [36]: 1.17
normalized growth [37]: 0.999
normalized growth [38]: 1
normalized growth [39]: 0.998
normalized growth [40]: 0.989
normalized growth [41]: 1.06
normalized growth [42]: 1.08
normalized growth [43]: 0.991
normalized growth [44]: 0.994
normalized growth [45]: 0.99
normalized growth [46]: 0.989
normalized growth [47]: 1
normalized growth [48]: 0.994
normalized growth [49]: 0.994
normalized growth [50]: 1.01
normalized growth [51]: 0.995
normalized growth [52]: 1.14
normalized growth [53]: 0.992
normalized growth [54]: 0.987
normalized growth [55]: 0.995
normalized growth [56]: 0.985
normalized growth [57]: 1.02
normalized growth [58]: 1.01
normalized growth [59]: 1.05
normalized growth [60]: 1.08
normalized growth [61]: 0.997
normalized growth [62]: 1.02
normalized growth [63]: 1
normalized growth [64]: 1.02
normalized growth [65]: 1
normalized growth [66]: 1.1
normalized growth [67]: 0.986
normalized growth [68]: 0.994
normalized growth [69]: 0.988
normalized growth [70]: 0.997
normalized growth [71]: 0.99

Cc1onc(-c2c(F)cccc2Cl)c1/C(N)=N\OC(=O)c1ccc(C(C)(C)C)cc1
normalized growth [3]: 0.989
normalized growth [4]: 0.998
normalized growth [5]: 0.985
normalized growth [6]: 0.986
normalized growth [7]: 0.989
normalized growth [8]: 0.993
normalized growth [9]: 0.985
normalized growth [1]: 0.98
normalized growth [10]: 0.978
normalized growth [11]: 0.989
normalized growth [12]: 0.971
normalized growth [13]: 0.994
normalized growth [14]: 1
normalized growth [15]: 0.989
normalized growth [16]: 0.976
normalized growth [17]: 0.948
normalized growth [18]: 0.967
normalized growth [19]: 0.987
normalized growth [20]: 1
normalized growth [21]: 0.997
normalized growth [22]: 0.982
normalized growth [23]: 0.984
normalized growth [24]: 0.975
normalized growth [25]: 1.1
normalized growth [26]: 1
normalized growth [2]: 1.17 [resistant] (active)
normalized growth [27]: 1.08
normalized growth [28]: 1.11
normalized growth [29]: 0.986
normalized growth [30]: 0.981
normalized growth [31]: 1.11
normalized growth [32]: 0.957
normalized growth [33]: 0.963
normalized growth [34]: 0.982
normalized growth [35]: 0.932
normalized growth [36]: 1.12
normalized growth [37]: 0.983
normalized growth [38]: 0.994
normalized growth [39]: 0.972
normalized growth [40]: 0.991
normalized growth [41]: 1.05
normalized growth [42]: 1
normalized growth [43]: 0.988
normalized growth [44]: 0.968
normalized growth [45]: 0.966
normalized growth [46]: 0.987
normalized growth [47]: 0.987
normalized growth [48]: 0.992
normalized growth [49]: 0.988
normalized growth [50]: 0.978
normalized growth [51]: 0.991
normalized growth [52]: 1.11
normalized growth [53]: 0.99
normalized growth [54]: 0.99
normalized growth [55]: 0.998
normalized growth [56]: 0.982
normalized growth [57]: 0.956
normalized growth [58]: 0.967
normalized growth [59]: 1.02
normalized growth [60]: 1.05
normalized growth [61]: 0.996
normalized growth [62]: 0.991
normalized growth [63]: 0.973
normalized growth [64]: 0.979
normalized growth [65]: 0.993
normalized growth [66]: 1.05
normalized growth [67]: 0.99
normalized growth [68]: 0.988
normalized growth [69]: 0.986
normalized growth [70]: 0.99
normalized growth [71]: 0.99
